# Screening data as filed in PubChem BioAssay.
# HTT aggregate = mutant huntingtin aggregation inhibition; PC12 HttQ103-GFP aggregates, Acumen cytometry, 40 h; Potency, µM (top dose mostly 46.1 µM), inactives show at the highest dose activity change, negative = inhibition, most hits filed as inhibitors; actives 1.1% (n = 220,000); further: on the % scale 0 is the no-effect control and ±100 the full control effect; nearly all actives have a fitted effect of over 60% in size
#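 PC12 cells with ecdysone-inducible HTT exon1 Q103-GFP, induced by 100 nM tebufenozide, given compounds in a concentration series. GFP aggregates (1–25 um, 6 SD above background) counted in lysates by laser-scanning cytometry, 488 nm excitation.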
# PINK1 modulator = changes PINK1 expression | PINK1 immunofluorescence, high-content cytometry, 24 h | Potency, µM (top dose mostly 76.6 µM), inactives show top-dose activation (PINK1 increase), actives largely listed as activators | actives 0.2% (n = 410,000) | AID 624263; active means well fitted activation curve with a large enough effect; inconclusive means small, poorly fitted or top-dose-only effect; cell line not stated here; further: % of control where 0% means no effect; nearly all actives have a fitted effect of over 65% in size
#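 A stable cell line was treated with compounds at 5 concentrations for 24 hours, with CCCP as control. PINK1 levels and mitochondrial localization were measured by immunofluorescence with mitochondrial, cell and nuclear markers after fixation, read by laser-scanning cytometry.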
# Epigenetic derep = regulators of epigenetic silencing causing reporter derepression in mouse cells | murine LDR cells, GFP reporter derepression, 30 h | Potency, µM (titrated, usually from 53.9 µM), for inactives: top-dose GFP activation, hits mostly activators | actives 0.2% (n = 280,000); further: % of control where 0% means no effect; nearly all actives have a fitted effect of over 60% in size
#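 In this reporter-derepression format, murine cells bearing a silenced integrated CMV-GFP locus incubate with test compound (30 h, 37 C), then are washed and imaged; fluorescent objects of 20–120 um count as induced cells.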
# HTT cytoprotect = protects HTT-Q103 PC12 cells, measured by ATP. actives 0.14% (n = 230,000). AID 1471. PC12 HTT-Q103 induced, cytoprotection, ATP luminescence, 40 h. Potency, µM (doses to about 56.4 µM), for the others: cytoprotection (ATP increase), usual class: activators; further: % of control where 0% means no effect; nearly all actives have a fitted effect of over 45% in size
#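 Rat PC12, Q103 Htt exon1-GFP fusion, ecdysone promoter; tebufenozide inducer 100 nM final; compound titration; qHTS, 1500 cells/well; ATPlite luminescent read.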
# PTAP TSG101 blk = blocks PTAP/TSG101 interaction to inhibit HIV-1 budding; Potency, µM (series often up to 115 µM), for inactives: at the top dose activity change, negative = inhibition, hits mostly inhibitors; Fluorescence polarization, FITC-PTAP peptide / Tsg101 binding; Q99816; AID 493005; 340,000 tested, under 10 active; active means well fitted inhibition curve with a large enough effect in the main read-out, with a control signal flat, not every such curve was filed as active; inconclusive means small, poorly fitted or top-dose-only effect, or effect the other way, or a change in a side signal; inactive means no such curve, though single readings can be large or run the other way; further: % of control where 0% means no effect
# Target sequence (Q99816 whole entry, looked up): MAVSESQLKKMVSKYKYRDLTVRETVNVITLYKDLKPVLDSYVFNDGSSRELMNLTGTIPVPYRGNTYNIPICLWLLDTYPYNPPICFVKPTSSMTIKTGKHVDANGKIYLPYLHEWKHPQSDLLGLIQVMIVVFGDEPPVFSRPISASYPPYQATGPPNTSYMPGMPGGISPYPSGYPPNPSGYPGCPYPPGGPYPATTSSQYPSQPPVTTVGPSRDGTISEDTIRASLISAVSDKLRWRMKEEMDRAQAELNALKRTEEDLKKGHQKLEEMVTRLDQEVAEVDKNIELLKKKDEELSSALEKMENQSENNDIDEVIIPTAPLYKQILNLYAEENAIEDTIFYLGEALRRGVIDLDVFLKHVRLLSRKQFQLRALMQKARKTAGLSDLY
#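 Fluorescence polarization binding of Tsg101 binding domain (10 uM final) to FITC-labeled PTAP peptide (50 nM final) in HEPES pH 7.5 buffer with NaCl, Tween 20, EDTA, TCEP. Compounds added before peptide; binding 20 min at RT.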
# Anesthetic bind = binds horse apoferritin like a general anesthetic | apoferritin/1-aminoanthracene competitive binding, fluorescence | P02791 | actives 0.074% (n = 350,000) | AID 485281 | Potency, µM (titrated, usually from 77.5 µM), inactives show top-dose activity change, negative = displacement, actives largely listed as inhibitors; further: on the % scale 0 is the no-effect control and ±100 the full control effect; nearly all actives have a fitted effect of over 20% in size
# Target sequence (P02791 2-175 limits assumed): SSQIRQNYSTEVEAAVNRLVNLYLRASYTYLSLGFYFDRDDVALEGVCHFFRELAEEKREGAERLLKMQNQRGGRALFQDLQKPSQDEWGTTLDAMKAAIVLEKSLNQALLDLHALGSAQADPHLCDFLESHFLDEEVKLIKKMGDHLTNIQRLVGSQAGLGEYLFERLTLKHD
#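 Steps: apoferritin (10 uM) was premixed with half-saturated 1-AMA in PBS, compounds were pin-transferred, plates stood 10 min at room temperature, fluorescence was read at 380/535 nm, and curves were fitted with a Hill equation.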
# * = called active by the depositor; ? = inconclusive; nt = no result given; [ ] = dose if it differs, or a comment. Shown is part of a subset that was picked to be rich in hits. Unless noted, the call rests on the fitted dose curve; in most records, active means well fitted curve in the direction sought with a large enough effect; inconclusive means small, poorly fitted or top-dose-only effect, or another doubt; inactive means no such curve, though single readings can be large; an effect the other way counts as inactive or inconclusive. Potency means the concentration at half of the fitted maximal effect.
SMILES,HTT aggregate,PINK1 modulator,Epigenetic derep,HTT cytoprotect,PTAP TSG101 blk,Anesthetic bind
COc1ccc(N2CCN(C(CNC(=O)C(=O)NCCC3=CCCCC3)c3ccco3)CC2)cc1 (centres undefined),14%,-1%,-1%,-5%[10 µM],-1%,8%
COc1ccc2cc3c(N)c(C(=O)N4CCCC4)sc3nc2c1,-6%,7%,0%,-4%,-4%,-7%
CCOC(=O)N1CCN(S(=O)(=O)c2ccc(C(=O)Nc3nnc(CSC)o3)cc2)CC1,-15%,1%,-3%,0%[10 µM],-2%,-1%
CCOC(=O)c1ccc(COC(=O)CCc2nc3ccccc3[nH]c2=O)o1,2.8µM*,-1%,0%,-7%[10 µM],-5%,-2%
Cc1cc(C)cc(NC(=O)c2ccc(CNc3c(N4CCOCC4)c(=O)c3=O)cc2)c1,2%,1%,1%,-19%,0%,-10%
O=C(Cc1ccc(Cl)cc1)Nc1ccc(N2CCN(C(=O)c3ccco3)CC2)c(Cl)c1,10µM*,0%,-5%,-4%[0.074 µM],1%,?
Cc1cnc2ccc(I)cc2c1/C=C/c1ccc(N(C)C)cc1,nt,5%,nt,nt,nt,nt
CCOC(=O)c1c(-c2cccs2)csc1NC(=O)C(C)(C)C,14µM*,-1%[38.3 µM],1%,-73%,0%,-14%
Cc1[nH]n(-c2ccccc2)c(=O)c1Sc1ccc(Cl)cc1,-20%,2%,-1%,-9%,-7%,-8%
CCOc1ccccc1Nc1sc(C(=O)c2ccccc2)c(N)c1C(=O)Nc1ccc(F)cc1,nt,1%,-1%,nt,nt,-13%
CN(CC/C=C1/c2ccccc2CSc2ccccc21)CCCO,?,1%,0%,nt,-2%,0%
FC(F)Sc1ccc(NC(=S)NC(c2ccccc2)c2ccccc2)cc1,13µM*,?,?,-132%,-2%,10%
COc1cccc(/C=N/Nc2nc3ccccc3n3cnnc23)c1,-12%,?,1%,-8%[1.9 µM],-1%,-1%
COCCn1c(C)cc(C2=NNC(=Nc3ccccc3)SC2)c1C,6%,5%,0%,-20%,-6%,?
N/C(=N\OC(=O)C(c1ccccc1)c1ccccc1)c1cccnc1,0.71µM*,3%[38.3 µM],0%,12%,1%,-22%
O=C(CSCc1ccc(F)cc1)N1CCN(c2ccc(Cl)cc2)CC1,nt,0%,4%,nt,nt,-14%
CC(C)Oc1ccc(C(=O)NCC2Cc3cc(Cl)cc(-c4ncccn4)c3O2)cc1 (centres undefined),nt,0%,nt,nt,nt,nt
Cn1c(=O)n(C)c2cc(NS(=O)(=O)c3ccc4c(c3)CCCC4)ccc21,2.8µM*,1%[38.3 µM],-1%,-12%[0.074 µM],0%,-10%
C=CCn1cccc(/C=C/C(=O)c2ccc(C(C)(C)C)cc2)c1=S,25µM*,-2%,1%,nt,-3%,?
CN1/C(=C\C(=O)c2cccnc2)C(C)(C)c2ccccc21,-8%,0%,0%,-5%[10 µM],-4%,-14%
CC(C)OC(=O)CN1C(=O)S/C(=C/c2ccc(N3CCCCC3)o2)C1=O,?,nt,11µM*,-24%,?,?
Cc1cc(C)c2c(N)c(C(=O)Nc3ccccc3C(F)(F)F)sc2n1,nt,2%,0%,nt,nt,88%
CCN(CC)c1ccc2cc(-c3nc(-c4ccc(Cl)cc4Cl)cs3)c(=O)oc2c1,nt,-1%,2.8µM*,nt,nt,4%
COC(=O)C1CCCCN1Cc1ccc2c(c1)CN(C(=O)c1ccc(C)s1)CCO2 (centres undefined),nt,-1%,nt,nt,nt,nt
Cc1cccc(N2CCN(C(=O)c3ccc(NS(=O)(=O)c4c(C)noc4C)cc3)CC2)c1C,20µM*,2%,-6%,8%[10 µM],-12%,-5%
SMILES,HTT aggregate,PINK1 modulator,Epigenetic derep,HTT cytoprotect,PTAP TSG101 blk,Anesthetic bind
Cc1cccc(C)c1Nc1sc(C(=O)c2ccccc2)c(N)c1C(=O)Nc1ccc(F)cc1,nt,45µM*,0%,nt,nt,?
CCCn1nc(NC(=O)CC)c2cc3cccc(C)c3nc21,nt,-2%,nt,nt,-4%,3%
Cc1ccc(-c2csc(=Nc3cccnc3)n2CCCN2CCCC2=O)cc1C,-9%,-1%,6%,0%[10 µM],-2%,-7%
O=C(Cc1ccccc1)N1CCc2ccccc21,-3%,-2%[38.3 µM],-1%,4%,-1%,8.9µM*
COc1cccc(C2(CC(=O)N3CCN(c4nonc4C)CC3)CC(=O)N(C3CCCC3)C2=O)c1 (centres undefined),nt,0%,nt,nt,nt,nt
CC/C(=N\NC(=O)CSCc1ccc(Cl)cc1)c1ccc2c(c1)OCCO2,8%,5%,0%,3%,-5%,18µM*
COC(=O)N/N=C/c1ccc(-c2ccc(C)c(Cl)c2)o1,11%,4%,1%,?,-2%,-3%
CCCN1C(=O)/C(=C/c2c(N3CCNC(=O)C3CC(=O)OC)nc3c(C)cccn3c2=O)SC1=S (centres undefined),-16%[9.22 µM],nt,14µM*,18%[10 µM],nt,-9%
O=C(NC(NC(=S)Nc1c(Cl)cccc1Cl)C(Cl)(Cl)Cl)OCc1ccccc1 (centres undefined),22µM*,?,1%,-4%[10 µM],-4%,-3%
COc1ccccc1NC(=O)Cn1c(=O)c(CNc2ccccc2)cc2cc(OC)c(OC)cc21,nt,3%,-5%,nt,nt,41%
COc1ccc(CCNCc2c(C(=O)O)c(C)n(Cc3c(F)cccc3Cl)c2C)cc1OC,nt,-1%,-2%,nt,nt,-9%
COc1ccc(-c2n[nH]c(C(F)(F)F)c2-c2cc3ccccc3o2)c(O)c1,3.5µM*,4%[38.3 µM],0%,12%[10 µM],-2%,?
Cc1ccc(OCC(=O)N2CCOCC2)c([N+](=O)[O-])n1,20%[9.22 µM],0%,7%,23%[10 µM],-6%,1%
O=C(c1ccco1)N1CCN(C(=O)c2cnn3c2NC(c2cccs2)CC3C(F)(F)F)CC1 (centres undefined),-24%,20%[38.3 µM],-1%,-24%[0.074 µM],1%,-11%
CNc1ccc(C=O)cc1Cl,nt,2%,nt,nt,nt,nt
C=CCc1ccccc1OCc1nc2ccc(C)cc2[nH]1,nt,40µM*,-2%,nt,nt,-13%
CCN1CCCC1CNC(=O)c1cnn(-c2nccc(-c3ccccc3F)n2)c1C (centres undefined),nt,1%,nt,nt,nt,nt
Cn1c(-c2ccncc2)nc2cc(C(=O)N3CCCC3c3nccs3)cc(NC(=O)C3CCC3)c21 (centres undefined),nt,0%,nt,nt,nt,nt
Cc1ccc(C)c(CSCC(=O)NCc2cccs2)c1,7%,-1%,-3%,3.5µM*,-5%,-19%
Cc1ccnn1CC(=O)N1CCOc2c(cc(-c3csc4ccccc34)cc2OC2CCOC2)C1 (centres undefined),nt,3%,nt,nt,nt,nt
